Compounds without any hit were thinned out: in the full panel of roughly 83,000, 20% have a hit.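 Note: values are percent growth. 100 is the growth of untreated cells, values between 100 and 0 indicate rising inhibition; between -100 and 0 indicates cell death.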 The source made the active and inactive calls. Rule for the calls: active = growth percent below 10; inactive = the rest.
System: T-47D breast
Assay: NCI-60 one-dose screen, 48 h (100 = growth as untreated, 0 = no growth, -100 = all killed)
Settings: 10 µM unless noted

Structure (SMILES) | growth
Nc1nc(N)nc(N2CCCCC2)n1 | 101% (inactive)
O=C1NCC2CCCC1C2 (stereo not drawn) | 118% (inactive)
Cc1cc(CO)c(O)c(CO)c1 | 96.4% (inactive)
C#CC(O)c1ccccc1 (stereo not drawn) | 99.9% (inactive)
COc1ccc(Br)c(C=O)c1 | 69.9% (inactive)
COC(c1ccc2c(c1)OCO2)C(C)Br (stereo not drawn) | 71.8% (inactive)
O=C(O)c1ccccc1Cc1ccc2c(c1)CCCC2 | 113% (inactive)
O=[N+]([O-])c1ccc(-c2nc(N(CCO)CCO)c3ccccc3n2)o1 | 8.21% (active)
O=Cc1ccc(Cl)c(Cl)c1 | 115% (inactive)
CCC(C)C1CCC(O)CC1 (stereo not drawn) | 104% (inactive)
CC(C)c1ncc([N+](=O)[O-])n1C | 101% (inactive)
COc1ccc(/C=C\C(=O)/C=C/c2ccc(OC)cc2)cc1 | 80.1% (inactive)
Nc1cc2c(cc1Cl)C(=O)c1ccccc1C2=O | 35.7% (inactive)
Cc1ccc(Cc2ccc(C)cc2)cc1 | 101% (inactive)
N#C/C(=C\c1ccc2c(c1)OCO2)c1ccccc1 | 61.4% (inactive)
CCOC(=O)c1c[nH][nH]c1=O | 103% (inactive)
O=c1[nH]c(=O)c2cc(Cl)cc(Cl)c2[nH]1 | 111% (inactive)
CC(=O)c1cc(O)ccc1O | 108% (inactive)
Nc1ccn(C2CC(N)C(CO)O2)c(=O)n1 (stereo not drawn) | 81.1% (inactive)

Structure (SMILES) | growth
CNc1ccccc1C(N)=O | 98.1% (inactive)
Cn1c(=O)[nH]c2ccccc2c1=O | 95.2% (inactive)
CCOC(=O)C(C#N)=C1CCN(C)CC1 | 106% (inactive)
NNC(=O)c1ccccc1N | 103% (inactive)
COC(CCCl)c1ccc(Cl)cc1 (stereo not drawn) | 98.1% (inactive)
C=CCC(OC(C)=O)c1ccc(OC)c(OC)c1 (stereo not drawn) | 112% (inactive)
COc1ccc(C2CCCCC2=O)cc1 (stereo not drawn) | 100% (inactive)
O=[N+]([O-])c1c(Cl)ncnc1Cl | 117% (inactive)
CCN(CC)c1ccc2nc3ccc(N=Nc4ccc(N(C)C)cc4)cc3[n+](-c3ccccc3)c2c1 | 0.779% (active)
c1ccc2[nH]c(Cc3nc4ccccc4[nH]3)nc2c1 | 89.3% (inactive)
CC1=CC(=Nc2ccc(N(C)C)cc2)C=C(C)C1=O | 48.5% (inactive)
N#CCCN1C(=O)CCC1C(=O)O (stereo not drawn) | 121% (inactive)
O=C(O)Cc1cccc2ccccc12 | 103% (inactive)
Cc1nc(C)c(C(=O)O)cc1C(=O)O | 122% (inactive)
Clc1ccc(/C=C/c2ccccn2)cc1 | 44.1% (inactive)
N#CC1(O)CCCCC1 | 103% (inactive)
CCNc1ncnc2[nH]ncc12 | 103% (inactive)
CC12CCC3c4ccc(O)cc4CCC3C1CCC2=O (stereo not drawn) | 103% (inactive)

System: BT-549 breast
Assay: as above
Settings: 10 µM unless noted

Structure (SMILES) | growth
Nc1nc(N)nc(N2CCCCC2)n1 | 106% (inactive)
O=C1NCC2CCCC1C2 (stereo not drawn) | 98.3% (inactive)
Cc1cc(CO)c(O)c(CO)c1 | 94.7% (inactive)
C#CC(O)c1ccccc1 (stereo not drawn) | 106% (inactive)
COc1ccc(Br)c(C=O)c1 | 76.6% (inactive)
COC(c1ccc2c(c1)OCO2)C(C)Br (stereo not drawn) | 104% (inactive)
O=C(O)c1ccccc1Cc1ccc2c(c1)CCCC2 | 106% (inactive)
O=[N+]([O-])c1ccc(-c2nc(N(CCO)CCO)c3ccccc3n2)o1 | -88.5% (active)
CCC(C)C1CCC(O)CC1 (stereo not drawn) | 98.5% (inactive)
CC(C)c1ncc([N+](=O)[O-])n1C | 103% (inactive)
COc1ccc(/C=C\C(=O)/C=C/c2ccc(OC)cc2)cc1 | 48.5% (inactive)
Nc1cc2c(cc1Cl)C(=O)c1ccccc1C2=O | 37.9% (inactive)
Cc1ccc(Cc2ccc(C)cc2)cc1 | 91.2% (inactive)
CCOC(=O)c1c[nH][nH]c1=O | 106% (inactive)
O=c1[nH]c(=O)c2cc(Cl)cc(Cl)c2[nH]1 | 91.4% (inactive)
CC(=O)c1cc(O)ccc1O | 90.9% (inactive)

Structure (SMILES) | growth
Nc1ccn(C2CC(N)C(CO)O2)c(=O)n1 (stereo not drawn) | 71.8% (inactive)
CNc1ccccc1C(N)=O | 101% (inactive)
CCOC(=O)C(C#N)=C1CCN(C)CC1 | 103% (inactive)
NNC(=O)c1ccccc1N | 121% (inactive)
COC(CCCl)c1ccc(Cl)cc1 (stereo not drawn) | 102% (inactive)
C=CCC(OC(C)=O)c1ccc(OC)c(OC)c1 (stereo not drawn) | 116% (inactive)
COc1ccc(C2CCCCC2=O)cc1 (stereo not drawn) | 111% (inactive)
O=[N+]([O-])c1c(Cl)ncnc1Cl | 106% (inactive)
CCN(CC)c1ccc2nc3ccc(N=Nc4ccc(N(C)C)cc4)cc3[n+](-c3ccccc3)c2c1 | -23.3% (active)
CC1=CC(=Nc2ccc(N(C)C)cc2)C=C(C)C1=O | 74.1% (inactive)
N#CCCN1C(=O)CCC1C(=O)O (stereo not drawn) | 107% (inactive)
O=C(O)Cc1cccc2ccccc12 | 107% (inactive)
N#CC1(O)CCCCC1 | 93.9% (inactive)
CCNc1ncnc2[nH]ncc12 | 84.3% (inactive)
CC12CCC3c4ccc(O)cc4CCC3C1CCC2=O (stereo not drawn) | 89.2% (inactive)

Source: PubChem BioAssay (NCI)
